# Screening data deposited in PubChem BioAssay by National Center for Advancing Translational Sciences (NCATS).
# Bst PK mod – modulators of Bacillus stearothermophilus pyruvate kinase. 1.2% of 51,000 active. Potency, µM. purified pyruvate kinase, luminescence ATP production; ribose 5-phosphate activator present at AC10; in the data active = potency below about 11 µM; inconclusive = mostly about 12 µM to 25 µM;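 the screen sought inhibitors and activators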
# Luciferase inh – firefly luciferase inhibition; P08659; purified firefly luciferase, luminescence, 8 min; Potency, µM (doses to about 57.1 µM), most hits filed as inhibitors; 2.2% of 72,000 active; AID 411; active = well fitted inhibition curve with a large enough effect; inconclusive = small, poorly fitted or top-dose-only effect; also: nearly all actives have a fitted effect of over 40% in size
# Target sequence (P08659 whole entry, looked up): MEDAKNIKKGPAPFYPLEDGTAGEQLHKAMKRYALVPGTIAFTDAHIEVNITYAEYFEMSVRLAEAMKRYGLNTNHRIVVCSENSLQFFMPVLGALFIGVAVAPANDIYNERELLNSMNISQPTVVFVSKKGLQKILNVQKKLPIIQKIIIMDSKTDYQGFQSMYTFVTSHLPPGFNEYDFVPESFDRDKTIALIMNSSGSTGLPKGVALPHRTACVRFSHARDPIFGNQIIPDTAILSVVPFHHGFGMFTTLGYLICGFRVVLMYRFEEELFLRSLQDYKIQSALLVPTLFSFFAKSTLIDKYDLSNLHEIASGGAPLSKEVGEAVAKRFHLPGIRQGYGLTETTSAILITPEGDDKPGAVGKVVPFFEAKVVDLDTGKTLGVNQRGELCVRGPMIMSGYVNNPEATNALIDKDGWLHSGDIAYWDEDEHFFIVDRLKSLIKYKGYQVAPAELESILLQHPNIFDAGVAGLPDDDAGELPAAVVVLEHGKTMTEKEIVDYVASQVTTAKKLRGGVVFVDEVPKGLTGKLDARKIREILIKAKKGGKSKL
#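 Inhibition of light generation by firefly luciferase from ATP and luciferin was profiled with concentration-response curves per sample, ATP held at 10 uM within the enzyme's linear range. Plates were read by luminescence after an 8-minute ambient incubation.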
# A number is an active result; - = inactive; ? = inconclusive; . = no result given; [ ] = remark or other dose. Hits are enriched below; roughly 2.5% of the tested compounds scored in any of these assays.
SMILES,Bst PK mod,Luciferase inh
CCN1CCN(c2ncc(C(=O)Nc3cc(Cl)c(OC)cc3OC)c3ccccc23)CC1,-,-
N#CC(=C1CCCC1)c1nc(-c2ccccc2O)cs1,7.7,13µM
CC(=O)Nc1cccc(Oc2ccc(-c3noc(C)n3)cc2)c1,-,13µM
O=C(CCC1N=C2c3ccccc3N=C(SCc3cccc(Cl)c3)N2C1=O)NCc1ccco1 (centres undefined),-,-
CC(=O)Nc1ccc(Oc2ccc3nc(C)[nH]c3c2)cc1,-,-
Fc1cccc(F)c1CN1CCN(c2ncccn2)CC1,-,-
O=c1[nH]c(N2CCc3ccccc32)nc2c1CCCC2,-,-
CCN(CC)c1nc(N)nc(NS(=O)(=O)c2ccc(Cl)cc2)n1,.,-
CC(C)OCCCNC(=O)c1ccc2c(c1)ncn2C1CCCC1,.,-
CC1=CC(C)(C)Nc2cc(C)c(C)cc21,-,-
COc1ccc(NC(=O)Nc2cccc(C(=O)N3CCOCC3)c2)cc1OC,-,-
CCOc1ncccc1C(=O)Nc1cccc(C(=O)Nc2cccc(S(=O)(=O)CCO)c2)c1,.,-
Nc1nc(N2CCOCC2)nc2ccccc12,.,-
CCOC(=O)C(NC(=O)CC)(Nc1ccc(S(=O)(=O)Nc2cc(C)on2)cc1)C(F)(F)F (centres undefined),-,-
Cc1ccccc1Nc1nc(CSc2nnc(-c3ccoc3C)n2C)cs1,.,25µM
O=C(c1cc(F)c(F)cc1Cl)N1CCCCC1,.,-
COc1cc(O)c2c(=O)cc(-c3ccccc3)oc2c1,.,-[11.4 µM]
Cc1cc(NC(=O)Nc2cccc(C(F)(F)F)c2)no1,-,-
Clc1ccc(-c2nnc(-c3cccc4ccccc34)o2)cc1Cl,.,-[11.4 µM]
COc1ccccc1C(=O)Nc1ccc(C(=O)O)cc1,-,-
Cc1ccn2cc(C(=O)Nc3nnc(C)s3)nc2c1,-,-
Cc1ccccc1-c1nnc(-c2ccccc2)o1,.,13µM
Cc1nnc(-n2cnc3ccccc32)c2ccccc12,-,-
N#Cc1c(-c2ccco2)cc(-c2ccc(F)cc2)nc1N,4.7,-
Cc1cccc(-n2nnc(C(=O)NCc3ccc4c(c3)OCO4)c2N)c1,-,-
SMILES,Bst PK mod,Luciferase inh
CC1N(C)c2cc(NC(=O)c3ccco3)ccc2C1(C)C (centres undefined),.,16µM
COc1ccc(NC(=O)C2CCCN(S(=O)(=O)c3ccc(C)cc3)C2)cc1OC (centres undefined),5.4,-
COC(=O)C(C)Sc1nc2c(c(=O)n1-c1ccccc1)SCC2 (centres undefined),-,-
O=C(Nc1ccc(-c2noc(CCc3ccccc3)n2)cc1)c1ccco1,?,10µM
Cn1cc(Cl)c(-c2nc3ccccc3[nH]2)n1,-,25µM
O=C(NCc1ccco1)c1cnn2c(C(F)(F)F)cc(-c3ccccc3)nc12,.,-
CCOC(=O)CN1CC23C=CC(O2)C(C(=O)Nc2ccc(F)c(C)c2)C3C1=O (centres undefined),-,-
Cc1ccc(Cn2ccc(NC(=O)c3cc(-c4cccc(Cl)c4)on3)n2)cc1,-,-
CCCCOc1ccc(S(=O)(=O)NCc2csc(C)n2)cc1,-,-
Cc1cc(Nc2cc(C)on2)n2ncnc2n1,.,-
CCSc1nc(N)c2c3c(sc2n1)CCC3,-,-
Cc1noc(C)c1C(=O)NCCc1ccc(Cl)cc1,-,-
CCOC(=O)C1CCN(C(=O)CCn2c(=O)[nH]c3ccccc3c2=O)CC1,-,-
O=C(Nc1ccc2nc(-c3ccc(Br)o3)[nH]c2c1)c1cccs1,?,13µM
Cn1c(=O)c2c(nc(N3CCCCCC3)n2Cc2cccc3ccccc23)n(C)c1=O,-,-
CCOC(=O)CC(=O)CSc1nc2c(cc1C#N)CCCCC2,?,10µM
COCCN(C(=O)Nc1ccccc1)c1ccccc1C,-,-
O=C(NC1CC1)c1ccc(-c2nc3ccccc3s2)s1,0.8,1.6µM
O=C(Nc1cccc2cccnc12)c1cccnc1,9.7,-
COc1cccc(N=Cc2ccc(O)cc2O)c1,.,-
Cc1ccc(-c2nnn(CC(=O)Nc3ccc(S(=O)(=O)N4CCC(C)CC4)cc3)n2)cc1,-,-
CCOc1ccc2nc(-c3ccc(OC)c(OC)c3)cc(C(=O)O)c2c1,.,-
CC(=O)c1cccc(NC(=O)Nc2ccc(C(=O)N3CCOCC3)cc2)c1,.,13µM
O=C(Nc1ccc(OC(F)(F)F)cc1)C1=NCCN1,-,10µM
Cc1ccccc1-c1nnc(-c2ccc(Cl)cc2)o1,.,-
SMILES,Bst PK mod,Luciferase inh
CCOc1ncccc1C(=O)Nc1ccc(Cl)cc1,3.8,-
Cc1cccc(C)c1OCc1nnc(SCC(=O)Nc2ccccc2F)o1,.,-
CCOC(=O)C1=C(C)NC(C)=C(C(=O)OCC)C1C(=O)OCC(=O)c1ccc2c(c1)OCCO2,-,-
O=C(Cn1cnc2c(cnn2-c2ccc(F)cc2)c1=O)OCc1ccccc1,-,-
Cc1ccc(-c2cc(C(F)(F)F)n3ncc(C(=O)N4CCN(C)CC4)c3n2)cc1,.,-
CN(Cc1nc2ccccc2n1C)S(=O)(=O)c1ccc(Cl)cc1,-,-
